From PubChem BioAssay (NCI) come the findings set out here.

Assay in all cases: NCI-60 one-dose screen, 48 h (100 = growth as untreated, 0 = no growth, -100 = all killed)
The subject of one test is T-47D breast. The settings on record: 10 µM.
The next test has as its system BT-549 breast. The settings on record: 10 µM.
A further test deals with MDA-MB-435 melanoma. The settings on record: 10 µM.
The test system of another test is SW-620 colon. Conditions: 10 µM.
The next test relates to MCF7 breast.
In a further test the test system is HCT-116 colon. The settings on record: 10 µM.
The next test concerns HCC-2998 colon. The settings on record: 10 µM.
The subject of the next test is KM12 colon. Conditions: 10 µM.

Several values for one entry are separate records, joined by “and”; a condition that tells them apart may be missing. Equal values may be shown once. The panel holds about 83,000 compounds, 20% with a hit somewhere; the sample as a whole holds those more often.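 Each cell line was grown in a 96-well plate and treated with one concentration of compound for 48 hours. Values below 10 were considered active.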 Values without a mark were called inactive. Activity calls are given as the source filed them.

Regarding `COc1cc(/C=N\Nc2ccccc2)ccc1OC(=O)c1ccccc1`, the growth is 36.1% in the test with T-47D breast; 91% in the test on BT-549 breast; 44.5% with MDA-MB-435 melanoma; 69.8% in the test on SW-620 colon; 56.4% in the test on MCF7 breast (10 µM unless noted); 71.3% in the test on HCT-116 colon. The growth in the test on HCC-2998 colon is 74.9%; in the test with KM12 colon it was 8.69% (active).
In the case of `[O-][N+](=Nc1cccc(Cl)c1)c1cccc(Cl)c1`, the growth in the test on T-47D breast is 30.2%; with BT-549 breast, 73.1%; in the test with MDA-MB-435 melanoma it was 102%; with SW-620 colon, 90.4%; in the test with MCF7 breast (10 µM unless noted) it was 27.6%; in the test on HCT-116 colon, 90.6%. Moreover, the growth was 63.1% in the test with HCC-2998 colon and 91.9% in the test with KM12 colon.
Regarding `Cc1cc(N)ccc1-c1ccc(N)cc1C`, the growth with T-47D breast was 98.1%; in the test with BT-549 breast it was 92.3%; in the test with MDA-MB-435 melanoma, 102%; in the test with SW-620 colon it was 101%; in the test with MCF7 breast (10 µM unless noted), 104%; in the test on HCT-116 colon it was 105%. Further, the growth in the test on HCC-2998 colon was 88.4%; with KM12 colon, 99.7%.
`CN1C(=O)CN2CCc3ccccc3C2c2cc(Cl)ccc21` (stereo not drawn): the growth in the test with T-47D breast is 104%; with BT-549 breast, 99.7%; in the test with MDA-MB-435 melanoma it was 105%; in the test on SW-620 colon it was -33.6% (active); in the test with MCF7 breast (10 µM unless noted), 84.5%; in the test on HCT-116 colon, 82.5%. Further, the growth in the test with HCC-2998 colon is 98.1%; in the test with KM12 colon it was 106%.
Regarding `CCOC(=O)C1OC1c1ccccc1` (stereo not drawn), the growth in the test on T-47D breast is 98.8%; with BT-549 breast it was 102%; in the test with MDA-MB-435 melanoma it was 107%; with SW-620 colon it was 107%; with MCF7 breast (10 µM unless noted), 96%; in the test with HCT-116 colon, 98.6%. Further, the growth with HCC-2998 colon is 108%; in the test on KM12 colon, 100%.
As to `O=C(O)CCCC(=O)O`, the growth is 128% in the test on T-47D breast; 118% with BT-549 breast; 107% with MDA-MB-435 melanoma; 93.1% with SW-620 colon; 101% with MCF7 breast (10 µM unless noted); 100% in the test with HCT-116 colon. Besides, the growth in the test with HCC-2998 colon was 103%; in the test with KM12 colon it was 92.4%.
With `CC(=O)OCC1CCCO1` (stereo not drawn), the growth in the test with T-47D breast was 93.1%; with BT-549 breast, 107%; in the test on MDA-MB-435 melanoma, 100%; with SW-620 colon it was 87.3%; in the test on MCF7 breast (10 µM unless noted) it was 94.2%; in the test with HCT-116 colon it was 105%. For the same compound, the figures for the growth in the test with HCC-2998 colon and in the test on KM12 colon were 84.8% and 102%, respectively.
Take `COc1ccc(-c2cc3c(nn2)-c2ccccc2C3=O)cc1`: the growth in the test with T-47D breast was 77.5%; with BT-549 breast, 89.7%; in the test on MDA-MB-435 melanoma it was 10.4%; with SW-620 colon, 4.15% (active); with MCF7 breast (10 µM unless noted) it was 16.2%; in the test with HCT-116 colon, 32%. For the same compound, the figures for the growth in the test with HCC-2998 colon and in the test on KM12 colon were 34.5% and 37.1%, respectively.
For the compound `C=C1CC/C=C(\C)C(=O)C[C@@H]2[C@@H]1CC2(C)C`, the growth in the test on T-47D breast was 94.6%; with BT-549 breast, 105%; in the test on MDA-MB-435 melanoma, 115%; with SW-620 colon it was 119%; with MCF7 breast (10 µM), 101%; in the test on MCF7 breast (100 µM), -72% (active). Further, the values for the growth with HCT-116 colon, in the test on HCC-2998 colon and with KM12 colon were 99.9%, 98.1% and 109%, respectively.
In the case of `COc1cc2cc(OC(C)=O)c3cc4c(cc3c2c(OC)c1OC)OCO4`, the growth with T-47D breast was 106%; in the test with BT-549 breast, 104%; in the test on MDA-MB-435 melanoma, 102%; in the test on SW-620 colon, 96.9%; in the test with MCF7 breast (10 µM unless noted), 93.6%; with HCT-116 colon, 104%. Besides, the results for the growth in the test on HCC-2998 colon and with KM12 colon were 107% and 99.8%, respectively.
Turning to `Sc1ccc(Nc2c3ccccc3nc3ccccc23)cc1`, the growth with T-47D breast is 38%; with BT-549 breast, 94.6%; in the test on MDA-MB-435 melanoma, 92.8%; in the test with SW-620 colon, 61.3%; in the test with MCF7 breast (10 µM unless noted), 71.7%; in the test with HCT-116 colon, 96.4%. The growth in the test on HCC-2998 colon was 68.9%; with KM12 colon, 65.5%.
In the case of `CC(=O)OCC1=CC2OC(=O)C3=COC(OC4OC(CO)C(O)C(O)C4O)C1C32` (stereo not drawn), the growth with T-47D breast was 105%; with BT-549 breast it was 110%; with MDA-MB-435 melanoma it was 109%; in the test on SW-620 colon, 111%; in the test with MCF7 breast (10 µM) it was 96.7%; with MCF7 breast (100 µM), 78% and 90.4%. Besides, the growth is 123% in the test with HCT-116 colon, 300% with HCC-2998 colon and 107% in the test with KM12 colon.
On to `CC(=O)NC(N)=S`, for which the growth in the test with T-47D breast was 124%; in the test on BT-549 breast it was 117%; in the test on MDA-MB-435 melanoma, 117%; in the test with SW-620 colon it was 101%; in the test on MCF7 breast (10 µM unless noted) it was 86.5%; with HCT-116 colon, 111%. Moreover, the growth in the test on HCC-2998 colon was 100%; in the test with KM12 colon, 107%.
With `CCOC(=O)c1[nH]c(C)c(C(C)=O)c1C`, the growth was 86.9% in the test with T-47D breast; 107% with BT-549 breast; 94.7% in the test on MDA-MB-435 melanoma; 99.4% with SW-620 colon; 87.1% with MCF7 breast (10 µM unless noted); 90.4% in the test with HCT-116 colon. For the same compound, the growth is 88.6% in the test on HCC-2998 colon and 98.3% with KM12 colon.
Take `O=S(=O)(O)c1ccc(Cl)c(Cl)c1`: the growth is 105% with T-47D breast; 97.7% in the test with BT-549 breast; 100% in the test with MDA-MB-435 melanoma; 111% in the test with SW-620 colon; 99.9% in the test with MCF7 breast (10 µM unless noted); 105% with HCT-116 colon. For the same compound, the growth with HCC-2998 colon is 104%; with KM12 colon, 111%.
For the compound `CC(=Nc1ccccc1)C1=C(O)C(Cc2cccc(F)c2)NC1=O` (stereo not drawn), the growth is 72.6% in the test with T-47D breast; -20.2% (active) in the test with BT-549 breast; -46.2% (active) in the test on MDA-MB-435 melanoma; 26.8% with SW-620 colon; 20.9% in the test on MCF7 breast (10 µM unless noted); 7.22% (active) in the test with HCT-116 colon. Besides, the growth with HCC-2998 colon was 26.9%; in the test on KM12 colon, -3.04% (active).
`C/C(O)=C(\C=N\C(N)=S)C(=O)Nc1ccccc1`: the growth in the test with T-47D breast was 102%; in the test with BT-549 breast, 108%; with MDA-MB-435 melanoma, 110%; with SW-620 colon, 110%; in the test on MCF7 breast (10 µM unless noted), 102%; in the test on HCT-116 colon, 102%. Further, the values for the growth in the test on HCC-2998 colon and in the test with KM12 colon were 110% and 104%, respectively.
